# Test results from PubChem BioAssay AID1159580 (chemical genetic matrix, 2015).
# The campaign covered roughly 5,500 compounds. About 2,000 (36%) were called active. Another 18% or so got no clear call; they are omitted. Some of the results follow. Unmarked numbers belong to inactive results. No stated cut-off is given here; in the data, active means normalized growth mostly below about 0.91 (no sharp cut-off); inconclusive means no clear call, values can overlap the other calls; inactive means mostly above about 0.92.
# Test: chemical genetic growth profiling, strain panel (AID 1159580);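 further: tested at 20 µM; growth read once vehicle control cultures reached saturation at 30 °C; 1 = growth at the plate median or of vehicle wells; lower values mean less growth of the strain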
# Details: growth OD
# [1] = S. cerevisiae deletion strains, locus YAL013W, strain DEP1, active compounds read low
# [2] = S. cerevisiae deletion strains, locus YBR229C, strain ROT2, active compounds read low
# [3] = S. cerevisiae deletion strains, locus YDL101C, strain DUN1, active compounds read low
# [4] = S. cerevisiae deletion strains, locus YDR150W, strain NUM1, active compounds read low
# [5] = S. cerevisiae deletion strains, locus YEL061C, strain CIN8, active compounds read low
# [6] = S. cerevisiae deletion strains, locus YGR078C, strain PAC10, active compounds read low
# [7] = S. cerevisiae deletion strains, locus YHR030C, strain SLT2, active compounds read low
# [8] = S. cerevisiae deletion strains, locus YJR043C, strain POL32, active compounds read low
# [9] = S. cerevisiae deletion strains, locus YJR075W, strain HOC1, active compounds read low
# [10] = S. cerevisiae deletion strains, locus YLR039C, strain RIC1, active compounds read low
# [11] = S. cerevisiae deletion strains, locus YLR262C, strain YPT6, active compounds read low
# [12] = S. cerevisiae deletion strains, locus YMR263W, strain SAP30, active compounds read low
# [13] = S. cerevisiae deletion strains, locus YNL128W, strain TEP1, active compounds read low
# [14] = S. cerevisiae deletion strains, locus YNL153C, strain GIM3, active compounds read low
# [15] = S. cerevisiae deletion strains, locus YNL322C, strain KRE1, active compounds read low
# [16] = S. cerevisiae deletion strains, locus YOL006C, strain TOP1, active compounds read low
# [17] = S. cerevisiae deletion strains, locus YPL055C, strain LGE1, active compounds read low
# [18] = S. cerevisiae deletion strains, locus YPL241C, strain CIN2, active compounds read low
# [19] = S. cerevisiae strains, strain wild type, active compounds read low
compound,measurement,setting,value
COC(=O)CCC(=O)O[C@H]1CCC2(C)C(CCC3C2C(=O)[C@@H](O)C2(C)C3CC3OC4(CCC(C)CO4)[C@@H](C)C32)C1 (stereo partly specified),normalized growth,[1],0.991
same,normalized growth,"S. cerevisiae deletion strains, locus YBR021W, strain FUR4, active compounds read low",1.01
same,normalized growth,[2],1.01
same,normalized growth,"S. cerevisiae deletion strains, locus YCL029C, strain bik1, active compounds read low",0.997
same,normalized growth,"S. cerevisiae deletion strains, locus YDL035C, strain GPR1, active compounds read low",0.993
same,normalized growth,"S. cerevisiae deletion strains, locus YDL074C, strain BRE1, active compounds read low",0.997
same,normalized growth,[3],1.02
same,normalized growth,"S. cerevisiae deletion strains, locus YDL134C, strain PPH21, active compounds read low",1
same,normalized growth,"S. cerevisiae deletion strains, locus YDL185W, strain tfp1, active compounds read low",0.996
same,normalized growth,"S. cerevisiae deletion strains, locus YDL192W, strain arf1, active compounds read low",1
same,normalized growth,"S. cerevisiae deletion strains, locus YDR101C, strain arx1, active compounds read low",0.997
same,normalized growth,[4],1
same,normalized growth,"S. cerevisiae deletion strains, locus YDR162C, strain NBP2, active compounds read low",1
same,normalized growth,"S. cerevisiae deletion strains, locus YDR318W, strain mcm21, active compounds read low",0.996
same,normalized growth,"S. cerevisiae deletion strains, locus YDR388W, active compounds read low",0.994
same,normalized growth,"S. cerevisiae deletion strains, locus YDR502C, strain sam2, active compounds read low",1
same,normalized growth,[5],1.01
same,normalized growth,"S. cerevisiae deletion strains, locus YER110C, active compounds read low",0.996
same,normalized growth,"S. cerevisiae deletion strains, locus YER155C, strain BEM2, active compounds read low",1.01
same,normalized growth,"S. cerevisiae deletion strains, locus YER167W, strain BCK2, active compounds read low",1.02
same,normalized growth,"S. cerevisiae deletion strains, locus YGL078C, strain dbp3, active compounds read low",0.991
same,normalized growth,"S. cerevisiae deletion strains, locus YGL086W, strain mad1, active compounds read low",1
same,normalized growth,"S. cerevisiae deletion strains, locus YGL248W, strain PDE1, active compounds read low",1
same,normalized growth,[6],1.02
same,normalized growth,"S. cerevisiae deletion strains, locus YGR135W, strain pre9, active compounds read low",1
same,normalized growth,"S. cerevisiae deletion strains, locus YGR229C, strain SMI1, active compounds read low",1.01
same,normalized growth,"S. cerevisiae deletion strains, locus YGR252W, strain gcn5, active compounds read low",0.963
same,normalized growth,[7],1.01
same,normalized growth,"S. cerevisiae deletion strains, locus YHR079C, strain IRE1 (second series), active compounds read low",0.991
same,normalized growth,"S. cerevisiae deletion strains, locus YHR094C, strain hxt1, active compounds read low",0.998
same,normalized growth,"S. cerevisiae deletion strains, locus YHR129C, strain ARP1, active compounds read low",0.999
same,normalized growth,"S. cerevisiae deletion strains, locus YHR200W, strain rpn10, active compounds read low",1
same,normalized growth,"S. cerevisiae deletion strains, locus YIL066C, strain RNR3, active compounds read low",1.01
same,normalized growth,"S. cerevisiae deletion strains, locus YIL073C, strain SPO22, active compounds read low",1
same,normalized growth,"S. cerevisiae deletion strains, locus YIL125W, strain kgd1, active compounds read low",1.01
same,normalized growth,"S. cerevisiae deletion strains, locus YIR030C, strain dcg1, active compounds read low",0.998
same,normalized growth,"S. cerevisiae deletion strains, locus YJL095W, strain BCK1, active compounds read low",0.989
same,normalized growth,"S. cerevisiae deletion strains, locus YJL134W, strain LCB3, active compounds read low",1.01
same,normalized growth,"S. cerevisiae deletion strains, locus YJL168C, strain set2, active compounds read low",0.994
same,normalized growth,"S. cerevisiae deletion strains, locus YJL187C, strain SWE1 (second series), active compounds read low",1
same,normalized growth,[8],1
same,normalized growth,[9],1.02
same,normalized growth,"S. cerevisiae deletion strains, locus YKL009W, strain mrt4, active compounds read low",0.998
same,normalized growth,"S. cerevisiae deletion strains, locus YKL068W, active compounds read low",0.999
same,normalized growth,"S. cerevisiae deletion strains, locus YKL085W, strain MDH1 (second series), active compounds read low",0.996
same,normalized growth,"S. cerevisiae deletion strains, locus YKL085W, strain MDH1, active compounds read low",0.996
same,normalized growth,"S. cerevisiae deletion strains, locus YKL190W, strain CNB1, active compounds read low",1.01
same,normalized growth,"S. cerevisiae deletion strains, locus YKR001C, strain vps1, active compounds read low",0.993
same,normalized growth,[10],0.996
same,normalized growth,"S. cerevisiae deletion strains, locus YLR058C, strain SHM2, active compounds read low",1
same,normalized growth,"S. cerevisiae deletion strains, locus YLR102C, strain apc9, active compounds read low",0.996
same,normalized growth,[11],0.984
same,normalized growth,"S. cerevisiae deletion strains, locus YLR268W, strain sec22, active compounds read low",1
same,normalized growth,"S. cerevisiae deletion strains, locus YLR330W, strain CHS5, active compounds read low",1.01
same,normalized growth,"S. cerevisiae deletion strains, locus YLR342W, strain FKS1 (second series), active compounds read low",1.02
same,normalized growth,"S. cerevisiae deletion strains, locus YLR371W, strain rom2, active compounds read low",1
same,normalized growth,"S. cerevisiae deletion strains, locus YLR418C, strain cdc73, active compounds read low",0.982
same,normalized growth,"S. cerevisiae deletion strains, locus YML016C, strain PPZ1, active compounds read low",1.01
same,normalized growth,"S. cerevisiae deletion strains, locus YML032C, strain rad52, active compounds read low",1.01
same,normalized growth,"S. cerevisiae deletion strains, locus YML124C, strain tub3, active compounds read low",0.998
same,normalized growth,"S. cerevisiae deletion strains, locus YMR078C, strain ctf18, active compounds read low",0.994
same,normalized growth,"S. cerevisiae deletion strains, locus YMR223W, strain ubp8, active compounds read low",1
same,normalized growth,[12],1.03
same,normalized growth,"S. cerevisiae deletion strains, locus YMR307W, strain GAS1, active compounds read low",0.997
same,normalized growth,"S. cerevisiae deletion strains, locus YNL067W, strain RPL9B, active compounds read low",1.01
same,normalized growth,[13],1.01
same,normalized growth,[14],1.01
same,normalized growth,"S. cerevisiae deletion strains, locus YNL233W, strain BNI4, active compounds read low",1
same,normalized growth,"S. cerevisiae deletion strains, locus YNL250W, strain rad50, active compounds read low",0.999
same,normalized growth,"S. cerevisiae deletion strains, locus YNL271C, strain bni1, active compounds read low",0.995
same,normalized growth,"S. cerevisiae deletion strains, locus YNL298W, strain CLA4, active compounds read low",0.985
same,normalized growth,"S. cerevisiae deletion strains, locus YNL307C, strain MCK1, active compounds read low",0.997
same,normalized growth,[15],1.01
same,normalized growth,"S. cerevisiae deletion strains, locus YNR052C, strain pop2, active compounds read low",1
same,normalized growth,[16],0.943
same,normalized growth,"S. cerevisiae deletion strains, locus YOL012C, strain htz1",1.03
same,normalized growth,"S. cerevisiae deletion strains, locus YOL147C, strain pex11, active compounds read low",1
same,normalized growth,"S. cerevisiae deletion strains, locus YOR061W, strain CKA2, active compounds read low",1
same,normalized growth,"S. cerevisiae deletion strains, locus YOR069W, strain VPS5, active compounds read low",1.01
same,normalized growth,"S. cerevisiae deletion strains, locus YOR136W, strain idh2, active compounds read low",1
same,normalized growth,"S. cerevisiae deletion strains, locus YOR144C, strain elg1, active compounds read low",0.996
same,normalized growth,"S. cerevisiae deletion strains, locus YOR184W, strain ser1, active compounds read low",1.01
same,normalized growth,"S. cerevisiae deletion strains, locus YOR316C, strain cot1, active compounds read low",1
same,normalized growth,[17],1.03
same,normalized growth,[18],1
same,normalized growth,"S. cerevisiae deletion strains, locus YPR119W, strain clb2, active compounds read low",0.988
same,normalized growth,"S. cerevisiae deletion strains, locus YPR141C, strain kar3, active compounds read low",0.997
same,normalized growth,"S. cerevisiae deletion strains, locus YPR163C, strain tif3, active compounds read low",0.998
same,normalized growth,"S. cerevisiae deletion strains, locus YPR167C, strain met16, active compounds read low",1
same,normalized growth,"S. cerevisiae deletion strains, strain wtn01, active compounds read low",1
same,normalized growth,[19],1.04
COc1ccc(C=C2C(=O)NC(=S)NC2=O)cc1Br,normalized growth,[1],1.02
same,normalized growth,[2],1.03
same,normalized growth,[3],1
same,normalized growth,[4],0.946
same,normalized growth,[5],0.992
same,normalized growth,[6],0.995
same,normalized growth,[7],1.01
same,normalized growth,"S. cerevisiae deletion strains, locus YHR087W, strain rtc3, active compounds read low",0.984
same,normalized growth,[8],0.998
same,normalized growth,[9],1
same,normalized growth,[10],1.07
same,normalized growth,"S. cerevisiae deletion strains, locus YLR058C, strain SHM2 (second series), active compounds read low",1
same,normalized growth,"S. cerevisiae deletion strains, locus YLR085C, strain ARP6, active compounds read low",1.01
same,normalized growth,[11],1.06
same,normalized growth,"S. cerevisiae deletion strains, locus YML094W, strain GIM5, active compounds read low",1
same,normalized growth,"S. cerevisiae deletion strains, locus YMR219W, strain ESC1, active compounds read low",1.01
same,normalized growth,[12],0.928
same,normalized growth,[13],1
same,normalized growth,[14],0.965
same,normalized growth,"S. cerevisiae deletion strains, locus YNL298W, strain CLA4 (second series), active compounds read low",1
same,normalized growth,[15],1.01
same,normalized growth,"S. cerevisiae deletion strains, locus YNR030W, strain Alg12, active compounds read low",0.997
same,normalized growth,[16],1.01
same,normalized growth,[17],0.884
same,normalized growth,[18],1.02
same,normalized growth,"S. cerevisiae deletion strains, locus YPR135W, strain CTF4, active compounds read low",0.968
same,normalized growth,[19],1.01
O=C1Nc2ccc(I)cc2/C1=C/c1cc(Br)c(O)c(Br)c1,normalized growth,"S. cerevisiae deletion strains, locus YAL040C, strain CLN3, active compounds read low",0.966
same,normalized growth,"S. cerevisiae deletion strains, locus YCL061C, strain MRC1 (second series), active compounds read low",0.995
same,normalized growth,[4],0.953
same,normalized growth,"S. cerevisiae deletion strains, locus YDR363W, strain ESC2, active compounds read low",0.942
same,normalized growth,"S. cerevisiae deletion strains, locus YER002W, strain NOP16, active compounds read low",1.01
same,normalized growth,[6],0.919
same,normalized growth,[9],0.979
same,normalized growth,[12],0.991
same,normalized growth,[14],0.666 (active)
same,normalized growth,"S. cerevisiae deletion strains, locus YNL175C, strain NOP13, active compounds read low",0.922
same,normalized growth,"S. cerevisiae deletion strains, locus YNL197C, strain WHI3, active compounds read low",0.97
same,normalized growth,"S. cerevisiae deletion strains, locus YNL224C, strain SQS1, active compounds read low",0.993
same,normalized growth,"S. cerevisiae deletion strains, locus YOR083W, strain WHI5 (second series), active compounds read low",0.665 (active)
